A structure can be active in one record and inactive in another. Calls of active or inactive are those of the source. The calls were made as follows: active = hit-call score of the fitted dose curve at least 0.9, where 1 is the maximum; inactive = score below 0.9.
Key:
[1] = ATG_ISRE_CIS: Attagene CIS-FACTORIAL HepG2 Assay for human Interferon Regulatory Factor 1 (IRF1) binding to an Interferon-Stimulated Response Element (ISRE) (AID 2282948); details: HepG2 ISRE cis-reporter (Attagene), mRNA transcription readout; actives raise or lower the signal
Method in brief: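 Transiently transfected HepG2 cells carrying cis-element reporter units, dosed 24 hours. Reporter mRNA quantified by RT-PCR, fluorescent primer extension, HpaI digestion and capillary electrophoresis. Bidirectional fitting relative to DMSO.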

[2] = ATG_M_32_CIS: Attagene CIS-FACTORIAL HepG2 Assay for M32 Transcription Factor (Internal Marker) (AID 2282949); details: HepG2 Attagene cis-factorial M32 reporter, mRNA; actives raise or lower the signal;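 also: background control marker of the multiplexed CIS panel rather than a real target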
Method in brief: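 HepG2 cells transiently transfected with multiplexed cis-regulated reporter units, dosed 24 h. Reporter mRNA quantified by RT-PCR, 6-FAM labelling, HpaI digestion and capillary electrophoresis; bidirectional fit vs DMSO.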

[3] = ATG_M_06_CIS: Attagene CIS-FACTORIAL HepG2 Assay for M06 Transcription Factor (Internal Marker) (AID 2282950); details: HepG2 Attagene CIS-FACTORIAL M06 internal marker reporter; actives raise or lower the signal
Method in brief: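 Measured 24 h post-dosing in transiently transfected HepG2 cells, this internal-marker endpoint reports reporter mRNA via RT-PCR with fluorescent primer extension and capillary electrophoresis. DMSO served as negative control and baseline for bidirectional fitting.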

[4] = biological target: Hypoxia-inducible factor 1-alpha (Homo sapiens) (UniProt Q16665); assay: ATG_HIF1a_CIS: Attagene CIS-FACTORIAL HepG2 Assay for human Hypoxia Inducible Factor 1 (HIF1A) (AID 2282951); details: HepG2 Attagene cis-factorial HIF1a reporter transcription; actives raise or lower the signal
Chain of Hypoxia-inducible factor 1-alpha (Homo sapiens) (Q16665 whole entry, looked up): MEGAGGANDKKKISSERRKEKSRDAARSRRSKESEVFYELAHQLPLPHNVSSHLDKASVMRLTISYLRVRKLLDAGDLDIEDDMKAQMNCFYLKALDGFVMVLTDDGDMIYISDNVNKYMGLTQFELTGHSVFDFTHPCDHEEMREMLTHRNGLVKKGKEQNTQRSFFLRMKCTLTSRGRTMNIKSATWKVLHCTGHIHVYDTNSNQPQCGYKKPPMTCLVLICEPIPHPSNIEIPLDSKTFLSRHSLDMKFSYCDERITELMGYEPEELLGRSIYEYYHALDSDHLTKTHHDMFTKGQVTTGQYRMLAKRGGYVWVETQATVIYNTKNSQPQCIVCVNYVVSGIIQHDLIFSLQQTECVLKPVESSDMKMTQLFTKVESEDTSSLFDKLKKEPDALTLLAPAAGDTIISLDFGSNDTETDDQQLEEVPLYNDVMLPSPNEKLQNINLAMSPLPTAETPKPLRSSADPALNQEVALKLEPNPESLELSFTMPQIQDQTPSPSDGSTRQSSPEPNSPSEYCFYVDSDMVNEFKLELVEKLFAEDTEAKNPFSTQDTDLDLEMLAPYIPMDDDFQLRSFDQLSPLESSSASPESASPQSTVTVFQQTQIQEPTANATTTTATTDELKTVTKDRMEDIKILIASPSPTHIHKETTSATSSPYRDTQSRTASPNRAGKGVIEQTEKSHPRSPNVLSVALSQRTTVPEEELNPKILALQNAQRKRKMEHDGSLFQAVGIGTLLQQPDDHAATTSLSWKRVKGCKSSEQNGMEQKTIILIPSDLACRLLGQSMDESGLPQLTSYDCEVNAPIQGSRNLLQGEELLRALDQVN
Method in brief: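 Activity is fitted in both directions relative to DMSO. Reporter transcripts are read by RT-PCR, fluorescent primer extension and capillary electrophoresis after 24 h chemical treatment. The cells are HepG2 carrying transiently transfected cis-element-driven reporter units responding to endogenous factors.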

[5] = biological target: Hepatocyte nuclear factor 6 (Homo sapiens) (UniProt Q9UBC0); assay: ATG_HNF6_CIS: Attagene CIS-FACTORIAL HepG2 Assay for human Hepatocyte Nuclear Factor 6 (HNF6) (AID 2282952); details: HepG2 Attagene cis-factorial HNF6 reporter transcription; actives raise or lower the signal
Chain of Hepatocyte nuclear factor 6 (Homo sapiens) (Q9UBC0 whole entry, looked up): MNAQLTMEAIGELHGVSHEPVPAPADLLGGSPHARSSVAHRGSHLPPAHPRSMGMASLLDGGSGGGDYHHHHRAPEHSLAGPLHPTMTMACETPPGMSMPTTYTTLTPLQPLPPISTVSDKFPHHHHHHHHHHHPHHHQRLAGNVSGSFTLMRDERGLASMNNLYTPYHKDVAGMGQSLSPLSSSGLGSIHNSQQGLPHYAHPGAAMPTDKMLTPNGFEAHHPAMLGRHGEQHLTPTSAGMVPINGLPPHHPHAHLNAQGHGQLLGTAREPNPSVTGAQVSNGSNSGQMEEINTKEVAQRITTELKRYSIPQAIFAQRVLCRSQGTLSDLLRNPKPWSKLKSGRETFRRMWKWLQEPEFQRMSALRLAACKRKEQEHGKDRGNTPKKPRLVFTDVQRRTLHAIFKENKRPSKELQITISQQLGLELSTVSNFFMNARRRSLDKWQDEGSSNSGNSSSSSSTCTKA
Method in brief: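 Transiently transfected HepG2 cells expressing cis-regulated reporter transcription units were exposed to chemical for 24 h in a 24-well format. Reporter transcript abundance was determined by fluorescence capillary electrophoresis.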

[6] = biological target: Heat shock factor protein 1 (Homo sapiens) (UniProt Q00613); assay: ATG_HSE_CIS: Attagene CIS-FACTORIAL HepG2 Assay for human Heat Shock Transcription Factor 1 (HSE) (AID 2282953); details: HepG2 HSE cis-reporter, Attagene RNA transcription; actives raise or lower the signal
Chain of Heat shock factor protein 1 (Homo sapiens) (Q00613 whole entry, looked up): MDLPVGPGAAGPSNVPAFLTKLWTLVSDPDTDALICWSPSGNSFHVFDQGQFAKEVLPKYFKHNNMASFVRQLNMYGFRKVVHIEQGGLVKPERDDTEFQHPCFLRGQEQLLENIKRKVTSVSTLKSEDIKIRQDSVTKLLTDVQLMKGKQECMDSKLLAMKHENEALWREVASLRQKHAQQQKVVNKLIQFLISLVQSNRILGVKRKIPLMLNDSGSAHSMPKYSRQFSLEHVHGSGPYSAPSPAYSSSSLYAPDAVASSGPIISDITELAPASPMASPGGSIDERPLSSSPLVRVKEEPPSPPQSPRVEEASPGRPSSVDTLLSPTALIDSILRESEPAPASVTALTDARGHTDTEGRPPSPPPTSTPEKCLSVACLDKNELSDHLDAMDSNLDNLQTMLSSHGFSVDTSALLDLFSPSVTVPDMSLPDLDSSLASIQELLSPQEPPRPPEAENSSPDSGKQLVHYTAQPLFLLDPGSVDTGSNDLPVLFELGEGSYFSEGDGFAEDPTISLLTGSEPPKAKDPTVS
Method in brief: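 Reporter mRNA induction in HepG2 is measured 24 h after dosing, using transiently transfected multiplexed cis-regulated reporter units. Signal comes from capillary electrophoresis of labelled RT-PCR products, with DMSO as negative control.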

[7] = ATG_MRE_CIS: Attagene CIS-FACTORIAL HepG2 Assay for human Metal Responsive Element (MRE) (AID 2282954); details: HepG2 MRE cis-reporter transcription, Attagene multiplex; actives raise or lower the signal
Method in brief: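 Transient MRTU transfection of HepG2 (FuGene 6); 24 h dosing; total RNA → oligo(dT) RT, PCR, 6-FAM primer extension, HpaI cut, CE. Bidirectional fit vs DMSO.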

[8] = biological target: Paired box protein Pax-6 (Homo sapiens) (UniProt P26367); assay: ATG_Pax6_CIS: Attagene CIS-FACTORIAL HepG2 Assay for human Paired Box 6 (PAX6) (AID 2282956); details: HepG2 CIS-FACTORIAL PAX6 reporter transcription, RNA readout; actives raise or lower the signal
Chain of Paired box protein Pax-6 (Homo sapiens) (P26367 whole entry, looked up): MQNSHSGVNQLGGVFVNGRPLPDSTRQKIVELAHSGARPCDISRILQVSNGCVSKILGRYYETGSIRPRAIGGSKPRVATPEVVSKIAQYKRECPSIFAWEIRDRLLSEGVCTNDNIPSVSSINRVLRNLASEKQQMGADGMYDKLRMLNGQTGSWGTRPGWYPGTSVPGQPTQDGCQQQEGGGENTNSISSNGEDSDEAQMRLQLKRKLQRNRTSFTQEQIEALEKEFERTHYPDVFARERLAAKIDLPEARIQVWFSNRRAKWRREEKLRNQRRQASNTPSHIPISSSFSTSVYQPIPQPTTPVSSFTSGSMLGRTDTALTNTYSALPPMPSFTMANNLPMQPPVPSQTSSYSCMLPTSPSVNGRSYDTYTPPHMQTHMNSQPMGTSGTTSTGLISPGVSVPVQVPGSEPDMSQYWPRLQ
Method in brief: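 HepG2 cells transiently transfected with cis-promoter-driven multiplexed reporter units sensing endogenous transcription factor activity; 24 h chemical exposure. Reporter mRNA quantified by RT-PCR, 6-FAM labelling, HpaI digestion and capillary electrophoresis; bidirectional fit versus DMSO baseline.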

[9] = ATG_PXRE_CIS: Attagene CIS-FACTORIAL HepG2 Assay for human Pregnane X Receptor Element (PXRE) (AID 2282957); details: HepG2 Attagene CIS-FACTORIAL PXRE reporter, mRNA; actives raise or lower the signal
Method in brief: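 Cis-element reporter mRNA in human hepatoma HepG2 cells is measured 24 h post-dosing by RT-PCR, primer-extension labeling and capillary electrophoresis; gain or loss of signal is fitted relative to DMSO.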

[10] = ATG_PPRE_CIS: Attagene CIS-FACTORIAL HepG2 Assay for human Peroxisome Proliferator-activated Response Element (PPRE) (AID 2282958); details: HepG2 PPRE cis-element reporter, Attagene transcription factor profiling; actives raise or lower the signal
Method in brief: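 Endogenous PPRE-driven transcription is measured in HepG2 cells carrying transfected multi-reporter constructs. Reporter transcripts are quantified by RT-PCR, HpaI digestion and capillary electrophoresis 24 h after dosing. DMSO baseline, bidirectional fit.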

[11] = ATG_RORE_CIS: Attagene CIS-FACTORIAL HepG2 Assay for human RAR-related Orphan Receptor Element (RORE) (AID 2282959); details: HepG2 Attagene cis-factorial RORE reporter, mRNA; actives raise or lower the signal
Method in brief: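 RORE reporter transcripts reflecting endogenous factor activity were read after 24 h compound exposure of transfected HepG2 cells, using reverse transcription, PCR, fluorescent labelling and capillary electrophoresis sizing. Gain or loss fitted against DMSO.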

[12] = ATG_Sox_CIS: Attagene CIS-FACTORIAL HepG2 Assay for human SRY-box transcription factor (SOX) (AID 2282960); details: HepG2 Attagene cis-factorial SOX reporter, mRNA; actives raise or lower the signal
Method in brief: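 Reporter transcripts, measured by RT-PCR and capillary electrophoresis of labelled fragments, report endogenous SOX transcription factor activity. Transiently transfected human HepG2 cells receive chemical for 24 h; changes in either direction are fitted relative to DMSO.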

[13] = biological target: Transcription factor Sp1 (Homo sapiens) (UniProt P08047); assay: ATG_Sp1_CIS: Attagene CIS-FACTORIAL HepG2 Assay for human Specificity Protein 1 (Sp1) (AID 2282961); details: HepG2 Sp1 cis-reporter transcription, actives raise or lower the signal
Chain of Transcription factor Sp1 (Homo sapiens) (P08047 whole entry, looked up): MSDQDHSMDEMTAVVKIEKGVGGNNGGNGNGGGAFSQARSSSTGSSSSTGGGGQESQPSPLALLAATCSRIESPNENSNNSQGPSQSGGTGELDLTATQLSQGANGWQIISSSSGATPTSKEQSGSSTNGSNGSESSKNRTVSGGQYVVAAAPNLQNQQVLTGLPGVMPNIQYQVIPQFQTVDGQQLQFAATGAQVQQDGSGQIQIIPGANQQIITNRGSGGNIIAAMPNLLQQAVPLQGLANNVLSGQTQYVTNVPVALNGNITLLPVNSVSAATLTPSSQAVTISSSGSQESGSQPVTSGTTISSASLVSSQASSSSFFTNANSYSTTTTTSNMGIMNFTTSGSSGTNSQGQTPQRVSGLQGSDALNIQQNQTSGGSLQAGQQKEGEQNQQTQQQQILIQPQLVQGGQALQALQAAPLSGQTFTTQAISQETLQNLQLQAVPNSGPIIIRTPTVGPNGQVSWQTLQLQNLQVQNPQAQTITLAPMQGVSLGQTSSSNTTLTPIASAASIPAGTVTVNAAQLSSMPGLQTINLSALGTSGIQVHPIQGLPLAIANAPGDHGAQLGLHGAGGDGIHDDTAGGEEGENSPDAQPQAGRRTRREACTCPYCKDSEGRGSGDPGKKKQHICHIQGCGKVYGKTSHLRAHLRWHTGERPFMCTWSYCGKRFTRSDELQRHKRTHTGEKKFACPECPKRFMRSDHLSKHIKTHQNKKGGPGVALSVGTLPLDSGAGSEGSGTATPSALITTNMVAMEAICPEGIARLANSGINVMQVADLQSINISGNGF
Method in brief: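 Read-out is reporter transcript level, measured by RT-PCR and fluorescent capillary electrophoresis after 24 h chemical treatment. System: transiently transfected HepG2 cells reporting endogenous transcription factor activity; gain or loss fitted against DMSO baseline.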

[14] = ATG_SREBP_CIS: Attagene CIS-FACTORIAL HepG2 Assay for human Sterol Regulatory Element Binding (SREBP) (AID 2282962); details: HepG2 Attagene cis-factorial SREBP reporter, mRNA; actives raise or lower the signal
Method in brief: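 HepG2 cells transiently transfected with multiplexed cis-promoter reporter units sensing endogenous transcription factors; reporter mRNA measured 24 h after dosing by RT-PCR, 6-FAM labeling, HpaI digestion and capillary electrophoresis. Bidirectional fit versus DMSO.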

[15] = biological target: Signal transducer and activator of transcription 3 (Homo sapiens) (UniProt P40763); assay: ATG_STAT3_CIS: Attagene CIS-FACTORIAL HepG2 Assay for human Signal Transducer and Activator of Transcription 3 (STAT3) (AID 2282963); details: HepG2, Attagene cis-factorial STAT3 reporter transcription; actives raise or lower the signal
Chain of Signal transducer and activator of transcription 3 (Homo sapiens) (P40763 whole entry, looked up): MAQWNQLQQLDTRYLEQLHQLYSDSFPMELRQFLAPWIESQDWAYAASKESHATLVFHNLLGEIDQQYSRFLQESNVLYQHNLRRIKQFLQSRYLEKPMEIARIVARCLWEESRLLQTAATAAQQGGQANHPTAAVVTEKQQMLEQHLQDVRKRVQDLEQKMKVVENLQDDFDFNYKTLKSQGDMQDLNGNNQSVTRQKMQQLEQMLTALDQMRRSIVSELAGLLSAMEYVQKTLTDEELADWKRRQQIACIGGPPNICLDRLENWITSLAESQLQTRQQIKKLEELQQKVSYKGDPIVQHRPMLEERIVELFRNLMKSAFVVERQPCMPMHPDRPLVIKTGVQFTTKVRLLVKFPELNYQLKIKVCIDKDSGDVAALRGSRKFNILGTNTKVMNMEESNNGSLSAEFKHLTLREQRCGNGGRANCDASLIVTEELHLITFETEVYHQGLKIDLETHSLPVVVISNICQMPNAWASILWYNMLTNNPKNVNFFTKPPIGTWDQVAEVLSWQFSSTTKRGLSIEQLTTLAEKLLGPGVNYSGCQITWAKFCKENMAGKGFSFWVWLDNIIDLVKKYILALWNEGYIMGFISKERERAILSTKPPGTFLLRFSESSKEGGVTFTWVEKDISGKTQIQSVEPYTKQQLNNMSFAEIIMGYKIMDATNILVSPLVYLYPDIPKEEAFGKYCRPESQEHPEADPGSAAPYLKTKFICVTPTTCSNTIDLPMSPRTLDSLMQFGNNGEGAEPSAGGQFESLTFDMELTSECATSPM
Method in brief: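 Endogenous STAT3-responsive cis-element activity was read in transiently transfected HepG2 cells after 24 h treatment. Reporter transcripts were quantified via RT-PCR and capillary electrophoresis, with DMSO as negative control and bidirectional curve fitting.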

[16] = ATG_TA_CIS: Attagene CIS-FACTORIAL HepG2 Assay for human TA Basal Promoter (AID 2282964); details: HepG2 Attagene CIS-factorial TA basal promoter reporter; actives raise or lower the signal
Method in brief: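 Cis-factorial format in HepG2: reporters report endogenous factors, not chimeric Gal4 fusions. After 24 h treatment, reporter transcripts were measured by RT-PCR-capillary electrophoresis fluorescence, analysed bidirectionally versus DMSO.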

[17] = ATG_TCF_b_cat_CIS: Attagene CIS-FACTORIAL HepG2 Assay for human T-Cell-Factor with beta-catenin (TCF/b-cat) (AID 2282965); details: HepG2 TCF/beta-catenin cis-reporter transcription, actives raise or lower the signal
Method in brief: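 Measured: reporter mRNA in HepG2 transiently transfected with cis-promoter reporter units, 24 h after chemical addition. Fitting was bidirectional, DMSO as negative control.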

[18] = ATG_TAL_CIS: Attagene CIS-FACTORIAL HepG2 Assay for human TAL Basal Promoter (AID 2282966); details: HepG2 Attagene cis-factorial TAL promoter reporter; actives raise or lower the signal;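 also: background control endpoint measuring basal TAL promoter reporter mRNA not a specific factor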
Method in brief: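 In this cell-based multiplex, HepG2 liver cells bearing cis-promoter reporter constructs are dosed for 24 hours. Total RNA is reverse-transcribed and amplified, labelled fragments are sized by capillary electrophoresis, and signal changes are fitted bidirectionally versus DMSO.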

[19] = ATG_TGFb_CIS: Attagene CIS-FACTORIAL HepG2 Assay for human Transforming Growth Factor (TGF) (AID 2282967); details: HepG2 Attagene CIS TGFb reporter, mRNA transcription; actives raise or lower the signal
Method in brief: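 Multiplexed cis-reporter HepG2 system, 24 h treatment; mRNA induction read by fluorescence after RT-PCR and CE; DMSO negative control, bidirectional curve fitting.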

[20] = ATG_PBREM_CIS: Attagene CIS-FACTORIAL HepG2 Assay for human Phenobarbital-responsive Enhancer Module (PBREM) (AID 2282955); details: HepG2 PBREM cis-reporter, Attagene multiplexed transcription; actives raise or lower the signal
Method in brief: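 Endogenous transcription factor activity was read from reporter transcripts in transiently transfected human HepG2 liver cells after 24 h dosing. RT-PCR products were fluorescently labelled, HpaI-cut and sized by capillary electrophoresis; activity fitted bidirectionally against DMSO baseline.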

Measured: AC50

NCCN
inactive: [1] | [2] | [3] | [4] | [5] | [6] | [7] | [8] | [9] | [10] | [11] | [12] | [13] | [14] | [15] | [16] | [17] | [18] | [19]
active: [9] 164 µM

CCCC=O
not listed: [12] | [13]
inactive: all other assays above

O=S(=O)(O)c1ccc2cc(O)ccc2c1
not listed: [10] | [11] | [12]
inactive: all other assays above

CCN(CCC#N)c1ccccc1
active: [9] 39.6 µM
not listed: [13]
inactive: all other assays above

C=CC(=C)CC/C=C(\C)CCC=C(C)C
active: [9] 3.39 µM
not listed: [12]
inactive: all other assays above

O=C(c1cc(O)c(O)c(O)c1)c1ccc(O)c(O)c1O
active: [4] 53.5 µM
not listed: [10]
inactive: all other assays above

CCCCCCCCCCCCOC(=O)c1cc(O)c(O)c(O)c1
active: [1] 11.1 µM | [4] 6.75 µM | [6] 8.12 µM | [7] 18.5 µM | [20] 21.3 µM | [9] 2.94 µM | [14] 2.85 µM
not listed: [10]
inactive: all other assays above

From PubChem BioAssay (EPA / NIEHS)
